Experimental data from PubChem BioAssay (NCI).
The panel holds about 83,000 compounds, 20% with a hit somewhere; the sample as a whole holds those more often.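 Percent growth is the endpoint: 0 to 100 indicates growth inhibition (40 means 60% inhibition), 0 means no net growth, and negative values indicate cell death.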 Values without a mark were called inactive. Calls of active or inactive are those of the source. The calls were made as follows: active = growth percent below 10; inactive = the rest.

Key:
Experiment in all cases: NCI-60 one-dose screen, 48 h (100 = growth as untreated, 0 = no growth, -100 = all killed)
Details in all cases: 10 µM unless noted
[1] = system: BT-549 breast
[2] = system: MDA-MB-435 melanoma
[3] = system: SW-620 colon
[4] = system: MCF7 breast
[5] = system: HCT-116 colon
[6] = system: HCC-2998 colon
[7] = system: KM12 colon

Structure (SMILES)	growth [1]	growth [2]	growth [3]	growth [4]	growth [5]	growth [6]	growth [7]
COc1ccc(-c2[nH]c3ccccc3c2C=C(C#N)C#N)cc1	45.9%	-34.6% (active)	20.5%	11.4%	4.01% (active)	-39.2% (active)	3.41% (active)
C=CCn1c(SCC(=O)Nc2ccc(C(=O)/C=C/c3ccc(Cl)cc3)cc2)nnc1-c1cc(OC)c(OC)c(OC)c1	94%	93.2%	98.2%	41%	6.42% (active)	106%	93.3%
Nc1n[nH]c2cccc(C#Cc3cccc(NC(=O)c4cc(N5CCOCC5)cc(C(F)(F)F)c4)c3)c12	63.4%	45.8%	46.6%	46.6%	19.4%	31.3%	54.5%
CCOC(=O)C1=C(C)n2nc(CC#N)c(C#N)c2NC1c1ccc(CC)cc1 (stereo unspecified)	85.4%	98.5%	97.6%	88.7%	95.4%	97.6%	97%
N#Cc1nc(-c2ccccc2)oc1S(=O)(=O)NCC(c1ccc(Cl)cc1)N1CCCCC1 (stereo unspecified)	77.6%	64.3%	26.5%	35%	27.3%	107%	80.6%
O=C(CN1N=C(c2ccc(F)cc2)CCC1=O)Nc1nccs1	101%	102%	91.6%	93.8%	104%	97.6%	107%
Cc1cc(C)c(NC(=O)c2sc3nc4c(cc3c2N)CCCCCC4)c(C)c1	53.6%	4.56% (active)	36.2%	24.3%	57.3%	84.7%	49%
CCCCCCC/C=C/[C@H]1O[C@]23C(=O)C[C@@]4(C[C@@H](OC5OC(CO)C(O)C(O)C5O)C[C@@H]4[C@H]2C=C1C)OC3=O (stereo partly specified)	-0.665% (active)	3.95% (active)	9.92% (active)	14.4%	1.7% (active)	31.3%	28.6%
C=C1C(=O)O[C@H]2[C@H]1CC/C(COC(=O)CCCCCCC(=O)OC/C1=C/CC[C@@]3(C)O[C@H]3[C@H]3OC(=O)C(=C)[C@@H]3CC1)=C\CC[C@@]1(C)O[C@@H]21	49.4%	40.4%	14.8%	14.8%	-40.6% (active)	89.3%	61.5%
COC(=O)/C=C/c1cc(OC(C)=O)c2c(c1)C(C(=O)OC)C(c1ccc(OC(C)=O)c(OC(C)=O)c1)O2 (stereo unspecified)	-4.09% (active)	-26.1% (active)	20.5%	10%	9.77% (active)	25.5%	16.5%
COc1cccc2c1-c1ccccc1C2=O	-0.0616% (active)	-48.2% (active)	26.7%	24%	12.9%	30.8%	36%
N#Cc1ccc(C2C3=C(CCCC3=O)OC3=C2C(=O)c2ccccc2C3=O)cc1 (stereo unspecified)	91.9%	-77% (active)	49.3%	0.491% (active)	6.16% (active)	104%	89.8%
COC1=CC2C=C(C3N(c4ccccc4)NC(=O)[C@@H]4CCCN34)C(=O)NC2C=C1 (stereo partly specified)	97.4%	97%	105%	94.1%	93.8%	94.8%	100%
COc1cc2c(cc1OCCCOc1cc3c(cc1OC)C(=O)N1CC(F)(F)C[C@H]1C=N3)N=C[C@@H]1CC(F)(F)CN1C2=O	-38.5% (active)	-11.8% (active)	1.84% (active)	13.8%	4.77% (active)	-7.61% (active)	-18.5% (active)
Nc1ccc(C2=NN(C(=O)c3cc(-c4ccc(Cl)cc4)nc4ccccc34)C(c3ccc(Cl)cc3)C2)cc1 (stereo unspecified)	52.3%	-23.1% (active)	29.6%	14.8%	23%	62.9%	27.5%
CCOC(=O)c1c(C)nc2c(c1N)/C(=C/c1cccs1)C(=O)N2c1ccc(OC)cc1	45.9%	59.9%	67.6%	25%	20.9%	80.7%	70.2%
Nc1cc(N)nc(SCC(=O)O)n1	109%	109%	104%	105%	99.1%	101%	104%

Structure (SMILES)	growth [1]	growth [2]	growth [3]	growth [4]	growth [5]	growth [6]	growth [7]
CCCCc1n(Cc2ccc3ccccc3c2)c2ccccc2[n+]1Cc1ccc2ccccc2c1	-74% (active)	-93.6% (active)	-79.8% (active)	-85.6% (active)	-83.2% (active)	-80.6% (active)	-82.9% (active)
CCC[S@@](=O)c1ccc2nc(NC(=O)OC)[nH]c2c1	79.1%	16.6%	71%	61.9%	79.6%	90%	65.6%
Cc1ccn2c3c(c(C(=O)O)c2c1)C(=O)c1ccccc1C3=O	58.9%	-78.2% (active)	74.1%	61.1%	82.3%	62%	66.7%
CCCn1cc(/C=N\N=C2\C(=O)Nc3ccc(C)cc32)c2ccccc21	63.5%	-26.6% (active)	36.7%	8.92% (active)	39.9%	47%	59.9%
CCOC(=O)C1=C(C)n2nc(CC#N)c(C#N)c2NC1c1ccc(Cl)cc1 (stereo unspecified)	92%	100%	97.5%	90.2%	101%	99.9%	85.4%
Oc1ccccc1-c1nc2c3ccccc3c3ccccc3c2o1	103%	99.3%	68.4%	62.4%	80.7%	103%	93.3%
COc1ccc(Cl)c([N+](=O)[O-])c1	104%	99.6%	103%	95.5%	108%	104%	102%
COC(=O)c1ccc2c(c1)n(Cc1ccc3ccccc3c1)c[n+]2Cc1ccc2ccccc2c1	56.7%	4.2% (active)	37.6%	29.2%	32%	33.9%	-8.69% (active)
Nc1c(C(=O)Nc2ccccn2)sc2nc3c(cc12)CCCCC3	52.6%	-25.2% (active)	30%	20.1%	17.1%	30.7%	18.8%
CN(C)C(CNc1oc(-c2cccc3ccccc23)nc1C#N)c1ccco1 (stereo unspecified)	91.4%	97.4%	103%	87.8%	89.3%	105%	97.4%
C[C@H]1[C@H](C)CC[C@]2(C(=O)OCCCC[P+](c3ccccc3)(c3ccccc3)c3ccccc3)CC[C@]3(C)C(=CC[C@@H]4[C@@]5(C)CC[C@H](OC(=O)C(Cl)Cl)C(C)(C)[C@@H]5CC[C@]43C)[C@H]12	-87.1% (active)	-91.4% (active)	-71.3% (active)	-38.1% (active)	-89.2% (active)	-84.8% (active)	-85.7% (active)
O=[N+]([O-])c1cccc(CN(Cc2cccc([N+](=O)[O-])c2O)c2ccccc2)c1O	88.9%	91.4%	56.9%	84.8%	15.7%	67.1%	88.5%
CC1=C(CCCOC(=O)NCCCl)C2=C(C)C3(CC3)[C@@](C)(O)C(=O)C2=C1	17.5%	84.8%	80.3%	29.8%	28.2%	28.8%	79.2%
C[C@H]1[C@H](C)CC[C@]2(C(=O)OCCOCCOCC[P+](c3ccccc3)(c3ccccc3)c3ccccc3)CC[C@]3(C)C(=CC[C@@H]4[C@@]5(C)CC[C@H](OC(=O)C(Cl)Cl)C(C)(C)[C@@H]5CC[C@]43C)[C@H]12	-66.3% (active)	-24.1% (active)	12.5%	2.81% (active)	-36.3% (active)	19.1%	7.09% (active)
CC(=O)Nc1c(C(=O)Nc2ccccc2)sc2nc3c(cc12)C(OC(C)=O)CCC3 (stereo unspecified)	83.6%	35.3%	97.4%	97.6%	104%	68.7%	80.2%
COc1cccc(NC(=O)Nc2ccc(Nc3ncnc4[nH]c(C)c(C)c34)cc2)c1	97.7%	102%	110%	91.1%	116%	115%	70.6%
